ssDAF12 agonist: activates DAF-12 receptor from parasite S. stercoralis; HEK293 ssDAF-12/GRIP1 lit1-tk-luc reporter, luminescence; % of 3 µM dafachronic acid response; activation, % at 6.8 µM; 370,000 tested, 1% active; AID 652126;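 active = activation above the mean over all tested compounds plus 3 SD, cut at about 0.9% in these data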
DAX1 inh-1: inhibits human nuclear receptor DAX1 | P51843 | HEK293 Gal4-DAX1 luciferase reporter, luminescence | inhibition, % at 6.75 µM | 340,000 tested, 0.99% active | AID 504766;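 active = inhibition above the mean over all tested compounds plus 3 SD, cut at about 4.2% in these data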;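 also: inhibition shows as a rise in luminescence from relieved DAX1 repression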
Target sequence (P51843 207-470 limits assumed): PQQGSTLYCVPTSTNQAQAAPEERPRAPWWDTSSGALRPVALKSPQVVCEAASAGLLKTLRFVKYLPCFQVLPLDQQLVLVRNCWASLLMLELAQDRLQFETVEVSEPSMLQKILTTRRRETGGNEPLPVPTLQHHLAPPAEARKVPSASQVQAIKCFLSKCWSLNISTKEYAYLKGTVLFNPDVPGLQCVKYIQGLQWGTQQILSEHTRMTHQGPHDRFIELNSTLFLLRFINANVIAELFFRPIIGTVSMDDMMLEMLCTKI
hcDAF12 agonist: activates DAF-12 receptor from parasite H. contortus. activation, % at 6.8 µM. 370,000 tested, 1.4% active. AID 652067. HEK293 hcDAF-12 lit1-tk-luc reporter, luminescence; 0% DMSO, 100% Δ7-dafachronic acid;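 active = activation above the mean of all tested compounds plus 3 SD, cut at about 5.5% in these data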
DAX1 inh-2: DAX1 (NR0B1) inhibition, primary screen | HEK293T StAR-luciferase reporter, SF-1/DAX-1 repression relief | 370,000 tested, 1.1% active | inhibition, % at 6.8 µM;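 active = inhibition above the mean over all tested compounds plus 3 SD, cut at about 3.6% in these data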;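 also: higher inhibition means more luminescence from relief of DAX-1 repression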
hgDAF12 agonist: agonists of H. glycines DAF-12 nuclear receptor; activation, % at 6.8 µM; 370,000 tested, 1.8% active; HEK293 GAL4-hgDAF12 UAS-luciferase reporter, agonist luminescence; normalized to butyrate control; AID 687014;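 active = activation above a cutoff set at the mean of all screened compounds plus 3 SD, cut at about 10% in these data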
GAA850 FXN act: increases GAA850 frataxin promoter reporter activity | AID 540364 | 360,000 tested, 0.56% active | HEK293 lucGAA850 FXN promoter luciferase reporter, 24 h; percent of 10 µM SAHA response | activation, % at 6 µM;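 active = activation above the average of all compounds screened plus 3 SD, cutoff fixed separately per campaign, cut at about 7.5% in these data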
GAA30 FXN cntr: counter-screen for GAA850 frataxin promoter activators: GAA30 promoter activation; AID 588350; 1,900 tested, 66% active; activation, % at 6 µM; HEK293 lucGAA30 FXN promoter luciferase, 24 h; DMSO = 0%, 5 µM ipriflavone = 100%; shares compounds with GAA850 FXN act;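 active = mean activation above the mean of solvent-only control wells plus 3 SD, cut at about 22% in these data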;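 also: counterscreen of GAA850 promoter hits where activity marks nonselective or luminescence artifacts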
FXN GAA850 conf: confirmation of GAA850 frataxin (FXN) promoter activators; shares compounds with GAA850 FXN act; HEK293 lucGAA850 FXN promoter luciferase reporter, 24 h; 100% = activation by SAHA; activation, % at 6 µM; 1,900 tested, 86% active;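 active = mean activation above a set limit taken from the primary screen, cut at about 8% in these data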
A number is an active result; – = inactive; · = no result given. In the library only some 4.5% were active in any assay of this set; here they are far more common.

SMILES	ssDAF12 agonist	DAX1 inh-1	hcDAF12 agonist	DAX1 inh-2	hgDAF12 agonist	GAA850 FXN act	GAA30 FXN cntr	FXN GAA850 conf
CC(=O)Nc1ncnc2c1c(-c1ccc(Cl)cc1)nn2C(C)(C)C	–	–	–	–	–	11	–	10
N#C/C(=C(/O)c1cccs1)c1nc2ccccc2[nH]1	–	–	–	–	–	–	·	·
CCOc1ccc(OCCn2c(SCC(=O)O)nc3ccccc32)cc1	–	–	–	–	–	–	·	·
CCc1ccc(C(=O)NC(CC(C)C)C(=O)O)cc1 (stereo unspecified)	–	–	–	–	–	20	–	–
COc1ccccc1C(=O)N=c1sc2c(C)ccc(OC)c2n1C	–	–	–	–	–	9.5	81.8	32.4
O=S(=O)(c1cc(O)ccc1O)c1cccc2c(S(=O)(=O)c3cc(O)ccc3O)cccc12	–	–	–	–	–	–	·	·
COC(=O)c1ccccc1NC(=O)c1ccccc1N(C)S(=O)(=O)c1ccccc1	–	–	–	–	–	–	·	·
Cc1ccc(C(=O)Nc2nnc(NC(=S)Nc3ccccc3)s2)cc1	–	–	–	–	–	–	·	·
C=CCNc1nc(SCC=C)nc2ccsc12	–	–	–	–	–	7.9	–	9.7
CC(=O)Nc1c(-c2ccc(C(F)(F)F)cc2)nc2ncccn12	–	·	–	–	–	·	·	·
COc1ccccc1-c1csc(C(C)(O)c2ccccc2)n1 (stereo unspecified)	–	·	–	–	–	–	·	·
CCOc1cccc(C(=O)NC(=S)Nc2cccnc2)c1	–	–	–	–	–	–	·	·
CC(NC(=O)/C(C#N)=C/c1ccc([N+](=O)[O-])o1)c1ccccc1 (stereo unspecified)	–	–	–	–	–	10	–	8.5
CN(Cc1ccccc1)C(=O)OCc1cn(Cc2ccc(C(F)(F)F)cc2)nn1	–	·	–	–	–	·	·	·
C[C@@]12C(=O)N(CC3CCCO3)CC(=O)N1[C@H]1c3ccccc3OC[C@@H]1[C@@H]2c1ccccc1 (stereo partly specified)	–	–	–	–	–	12.2	–	14.2
Cc1cccc(N2C(=O)N3[C@H](c4ccc(Br)cc4)[C@@H]4C(=O)N(C(C)(C)C)C(=O)[C@@H]4[C@]3(C)C2=O)c1	–	–	–	–	–	14	28	16
CCN(CC)C(=S)SCC(=O)Nc1ccc(F)cc1	–	–	–	–	–	–	·	·
Nc1c(C(=O)c2ccc(Br)cc2)oc2ccccc12	–	–	–	–	–	7.7	93	34
Cn1c2ccccc2n2c(=O)c(Cl)c(-c3ccccc3)c(C#N)c12	–	–	–	–	–	–	·	·
COc1cccc(-c2cc3nc(C)c(C)c(N4CCN(Cc5ccco5)CC4)n3n2)c1	–	·	–	·	–	·	·	·
Cc1ccc(NC(=O)CSCC(=O)Nc2ccccc2N2CCCCC2)cc1	–	–	–	–	–	11.6	–	13.4
Cc1cccc(-c2cccc3c4c([nH]c23)[C@@H]2C[C@H]3[C@@H](C(=O)N2CC4)[C@H](C)ON3C)c1	–	·	–	–	–	·	·	·
COc1cccc(-c2ccc(SCc3ccccn3)nn2)c1	–	–	–	–	12	8.7	110	36
Cc1ccc(N2C(=O)CS(=O)C(c3ccccc3)C2=O)cc1C (stereo unspecified)	–	–	–	–	–	8.2	58.1	16.4
COc1ccc2c(c1)C1=NN(/C(C)=C/C(C)=O)C(c3cccc(F)c3)C1CC2 (stereo unspecified)	–	–	–	–	–	–	·	·
SMILES	ssDAF12 agonist	DAX1 inh-1	hcDAF12 agonist	DAX1 inh-2	hgDAF12 agonist	GAA850 FXN act	GAA30 FXN cntr	FXN GAA850 conf
O=C(CCl)Nc1cc(S(=O)(=O)N2CCCCCC2)ccc1Cl	–	–	–	–	–	10.8	–	13.8
COc1ccc(-c2nnc(-c3ccc(N(C)C)cc3)o2)cc1	–	–	–	–	–	–	·	·
CC1=Nc2ccccc2N=C(NC(=O)/C=C/C(=O)O)C1c1ccccc1 (stereo unspecified)	–	–	–	–	–	–	·	·
CCOC(=O)N(C)[C@H]1C[C@H]2c3[nH]c4c(-c5ccc6c(c5)OCO6)cccc4c3CCN2C(=O)[C@H]1[C@H](C)O	–	·	–	–	–	·	·	·
CCCS(=O)(=O)Nc1ccc(N2CCCCC2)c(S(=O)(=O)Nc2ccccc2OC)c1	–	–	–	–	–	7.8	–	9.1
COc1ccc(N(C(=O)c2ccncc2)S(=O)(=O)c2cccc([N+](=O)[O-])c2)cc1	–	–	–	–	–	–	·	·
c1ccc2c(-c3nc(-c4ccncc4)no3)cccc2c1	–	–	–	–	–	10	101	32
COc1ccc(NC(=O)CCC(=O)OC(C(=O)c2ccccc2)c2ccccc2)cc1 (stereo unspecified)	–	–	–	–	–	–	·	·
COc1nc(N)nc(NC(=O)c2cccs2)c1N=O	–	–	–	–	–	16	–	31
CC(C)Cc1cc(-c2ccco2)c(C#N)c(N)n1	·	–	·	·	·	8.2	–	18.4
CCC(C)(C(=O)NC1CCCCC1)N(C(=O)c1ccccn1)c1ccccc1 (stereo unspecified)	–	–	–	–	–	–	·	·
O=C(CSc1nc2ccccc2o1)NC1CCCC1	–	–	–	–	–	7.6	–	–
CC(C)Cn1c(-c2cccs2)nc2ccccc21	–	–	–	–	–	–	·	·
CCOc1ccc(C(C)=O)cc1COC(=O)c1ccccc1C(=O)N(C)Cc1ccccc1	–	–	–	–	–	9.5	–	15.0
CCN1CCN(C(=S)Nc2sc(C)c(-c3ccccc3)c2C(=O)OC)CC1	–	–	–	–	–	–	·	·
C=C(C1=CCN(S(=O)C(C)(C)C)[C@H]1CCO)c1ccccc1 (stereo partly specified)	–	–	–	–	–	–	·	·
Cc1ccc2nc(C(F)(F)F)c(C#N)c(N)c2c1	–	–	–	–	–	40	79	77
Clc1nc2sccn2c1/C=N/n1cnc2ccccc21	–	–	–	–	–	9.1	82.1	32.1
CCNc1nc(N)nc(Oc2ccc(OCCOc3ccc(Cl)cc3Cl)nn2)n1	–	–	–	–	–	13	–	8.6
N#C/C(=C\c1cccc(Oc2ccc(C(F)(F)F)cc2[N+](=O)[O-])c1)c1nc2ccccc2[nH]1	–	–	–	–	–	8.0	22.7	7.9
